In PubChem BioAssay:
Active and inactive are the calls of the source.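 The calls were made as follows, unless noted: active = fluorescence slope higher than the sample average by over 3 SD (cut at about -0.22 in these data, passing the limit was not always enough); inactive = the rest.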

Experiments:
[1] = inhibitors of TNFa-induced NFkB p65 translocation, primary screen, imaging, HUVEC, MLSMR starter and 10KST1 sets (AID 438;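 active = inhibition above 20% together with a positive visual image hit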;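 also: compound added about 3h40 before a 20 min TNFalpha stimulation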;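 as to inhibition: signal is the nuclear over cytoplasmic p65 intensity ratio per well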); settings: HUVEC TNFa-induced p65 nuclear translocation; cell count: measured here: nuclei count (cytotoxicity indicator), at 2.08 µM; inhibition: at 2 µM, stronger effect = higher value, 0% TNFa-plus-vehicle, 100% no-TNFa wells
[2] = inhibitors of mutant huntingtin aggregation, primary screen, imaging, exon1htt(103Q)mCFP cells, high-content imaging (AID 483;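 active = visual image review flags a hit and inhibition of aggregation exceeds 20%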;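 also: compound exposure lasted 3 days before fixation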;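 as to nuclei count: percent of the per-plate median nuclei count of sample wells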); settings: exon1htt(103Q)mCFP cell line, aggregate imaging, at 2 µM; inhibition of aggregation: stronger effect = higher value; nuclei count: measured here: cell count, toxicity
[3] = inhibitors of E-selectin induction by TNFa, primary screen, imaging, HUVEC, immunofluorescence, MLSMR starter and 10KST1 sets (AID 487;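 active = visually confirmed hit in the image check and inhibition above 20%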;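 as to inhibition: signal is fraction of cell area covered by stained E-selectin grains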;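 as to nuclei count: 100% = median nuclei count of all wells on the same plate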); settings: HUVEC TNFalpha-induced E-selectin immunofluorescence imaging, at 2 µM; inhibition: stronger effect = higher value; nuclei count: measured here: cell number, toxicity
[4] = target: Voltage-gated potassium channel subunit beta-2 (Rattus norvegicus) (UniProt P62483); experiment: KvBeta enzyme negative modulators, primary screen, biochemical, NADPH fluorescence (AID 622); settings: recombinant KvBeta, 4-cyanobenzaldehyde reduction, at 10 µM, stronger effect = higher value;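 also: slope of raw intensity against log time taken from 70 to 1610 s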
[5] = target: Voltage-gated potassium channel subunit beta-2 (Rattus norvegicus) (UniProt P62483); experiment: KvBeta positive modulators, primary screen, biochemical, NADPH fluorescence (AID 623;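 active = NADPH fluorescence slope more negative than the mean of all samples by about 3 SD, 99.7% confidence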;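 also: fluorescence intensity change per second fitted from 20 to 320 s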); settings: Recombinant KvBeta, NADPH fluorescence decrease slope, 10 min; at 10 µM; stronger effect = lower value
[6] = target: Alpha-2C adrenergic receptor (Homo sapiens) (UniProt P18825); experiment: modulators of alpha2C/GIRK thallium flux, primary screen, cell-based, HEK293 alpha2C/GIRK1/2 (AID 624;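 active = fluorescence slope after compound addition differing from the mean of all screened samples at 99.7% confidence, in either direction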;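 also: slope of fluorescence ratio to pre-addition baseline per second over 15 to 24 s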); settings: thallium flux BTC fluorescence, at 10 µM, actives lie on both sides
[7] = inhibitors of Sendai virus-induced IRF3 signaling, primary screen, TLR/RLR signaling modifier project, cell-based, Sendai virus stimulus, luciferase, 10K MLSCN set (AID 602276;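 active = inhibition at or above 50% at 10 µM; inactive = inhibition below 50%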;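 also: firefly luciferase from ISG56 promoter only with Renilla not read in this screen; 0% = Sendai virus plus DMSO and 100% = medium plus DMSO without virus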); settings: HEK293 RL24 IRF3 luciferase reporter, at 10 µM, stronger effect = higher value
[8] = inhibitors of poly I:C-induced TLR3 signaling, primary screen, cell-based, poly I:C stimulus, luciferase, 10K MLSCN set (AID 602277;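 active = inhibition of the reporter signal at or above 50%; inactive = inhibition below 50%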); settings: HEK293-TLR3 RL24 IRF3 luciferase reporter, at 10 µM, stronger effect = higher value

Sequence of Voltage-gated potassium channel subunit beta-2 (Rattus norvegicus) (P62483 whole entry, looked up): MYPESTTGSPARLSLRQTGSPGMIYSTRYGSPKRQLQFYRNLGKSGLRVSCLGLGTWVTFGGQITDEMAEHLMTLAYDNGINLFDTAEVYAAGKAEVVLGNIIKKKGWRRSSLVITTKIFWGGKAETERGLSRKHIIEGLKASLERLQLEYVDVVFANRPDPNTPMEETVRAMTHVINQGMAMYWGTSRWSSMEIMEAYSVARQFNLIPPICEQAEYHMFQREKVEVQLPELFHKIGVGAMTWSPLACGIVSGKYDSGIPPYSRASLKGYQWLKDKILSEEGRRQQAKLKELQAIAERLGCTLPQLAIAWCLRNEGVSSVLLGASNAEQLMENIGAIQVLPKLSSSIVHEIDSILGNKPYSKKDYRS
Sequence of Alpha-2C adrenergic receptor (Homo sapiens) (P18825 whole entry, looked up): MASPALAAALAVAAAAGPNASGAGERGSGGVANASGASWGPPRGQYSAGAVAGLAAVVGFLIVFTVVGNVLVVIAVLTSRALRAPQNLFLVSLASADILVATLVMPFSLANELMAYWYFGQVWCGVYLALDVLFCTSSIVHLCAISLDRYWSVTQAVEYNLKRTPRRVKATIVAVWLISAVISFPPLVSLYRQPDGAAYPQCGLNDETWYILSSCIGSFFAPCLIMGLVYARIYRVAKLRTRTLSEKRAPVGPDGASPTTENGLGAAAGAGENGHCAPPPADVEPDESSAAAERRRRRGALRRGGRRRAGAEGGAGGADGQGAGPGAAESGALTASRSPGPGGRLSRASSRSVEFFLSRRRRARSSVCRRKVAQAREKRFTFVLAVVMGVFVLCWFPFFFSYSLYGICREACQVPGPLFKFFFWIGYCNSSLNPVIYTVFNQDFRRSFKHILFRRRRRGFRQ

Compound	cell count [1]	inhibition [1]	inhibition of aggregation [2]	nuclei count [2] [%]	inhibition [3]	nuclei count [3] [%]	fluorescence slope [4]	NADPH fluorescence slope [5]	slope [6]	inhibition [7]	inhibition [8]
CCOC(=O)c1cnc2c(OC)cccc2c1N1CCN(c2ccc(OC)cc2)CC1	158	-4.9% (inactive)	16.9% (inactive)	72.9	2.9% (inactive)	80.4	-0.577 (inactive)	-4.5e-05 (inactive)	0.00543 (inactive)	19.3% (inactive)	24.8% (inactive)
CCN(CC)CCCN1C(=O)C(O)=C(C(=O)c2ccco2)C1c1ccc(C)o1 (stereo not drawn)	330	22.9% (inactive)	-17.3% (inactive)	106	-22.2% (inactive)	99.7	-0.607 (inactive)	-3.7e-05 (inactive)	0.00682 (inactive)	8.72% (inactive)	8.23% (inactive)
COc1ccc(N2CCN(Cc3nc4c(c(=O)n(C)c(=O)n4C)n3Cc3ccccc3C)CC2)cc1	719	-14% (inactive)	5.8% (inactive)	100	-7.8% (inactive)	129	-0.428 (inactive)	-2.3e-05 (inactive)	0.00487 (inactive)	14.4% (inactive)	39.9% (inactive)
O=C(Cn1nc(Cc2cccnc2)c2ccccc2c1=O)NCC1CCCO1 (stereo not drawn)	461	6.1% (inactive)	12.1% (inactive)	69.2	-96.1% (inactive)	115	-0.553 (inactive)	-2.6e-06 (inactive)	0.00713 (inactive)	11.5% (inactive)	29.9% (inactive)
CC(C)(C)c1ccc(C(=O)Nc2cnccn2)cc1	351	1.7% (inactive)	7.6% (inactive)	100	11.6% (inactive)	108	-0.379 (inactive)	-6.5e-05 (inactive)	0.0039 (inactive)	-50.1% (inactive)	-138% (inactive)
CC(C)CNS(=O)(=O)c1ccc(CCC(=O)N2CCOCC2)cc1	647	1.1% (inactive)	-3% (inactive)	104	-45.6% (inactive)	104	-0.471 (inactive)	-4.8e-05 (inactive)	0.00694 (inactive)	8.44% (inactive)	21.1% (inactive)
CSCCC(NS(=O)(=O)c1ccc2c(c1)oc(=O)n2C)C(=O)NC1CCCCC1 (stereo not drawn)	627	-6% (inactive)	7.8% (inactive)	93	-35.6% (inactive)	106	-0.584 (inactive)	-3.7e-05 (inactive)	0.00669 (inactive)	11.8% (inactive)	25.6% (inactive)
CC(=O)c1coc2ccc(OCC(=O)O)cc12	678	-11.2% (inactive)	-4.6% (inactive)	110	-42.3% (inactive)	110	-0.598 (inactive)	-4.1e-05 (inactive)	0.00474 (inactive)	6.78% (inactive)	15.6% (inactive)
Cc1cc(O)c(-c2cc(C(=O)Nc3ccc(S(=O)(=O)N4CCOCC4)cc3)[nH]n2)cc1C	499	5.8% (inactive)	-6.9% (inactive)	100	-62.7% (inactive)	153	-0.584 (inactive)	-1.4e-05 (inactive)	0.00629 (inactive)	-12.1% (inactive)	-24.7% (inactive)
CC(NCc1ccco1)C(=O)N1CCc2ccccc2C1 (stereo not drawn)	705	-49% (inactive)	6.5% (inactive)	105	27% (inactive)	108	-0.48 (inactive)	-0.000253 (inactive)	0.00559 (inactive)	-8.88% (inactive)	1.37% (inactive)
CCS(=O)(=O)N1CCCC(C(=O)NCc2ccccc2Cl)C1 (stereo not drawn)	257	-1.9% (inactive)	-1.1% (inactive)	107	-15.6% (inactive)	112	-0.608 (inactive)	-1.9e-05 (inactive)	0.00474 (inactive)	3.16% (inactive)	-6.49% (inactive)
Cc1nnc(SCC(=O)Nc2ccc(Br)cn2)[nH]c1=O	359	-8.5% (inactive)	18.1% (inactive)	117	-43.2% (inactive)	114	-0.426 (inactive)	-1.1e-05 (inactive)	0.00432 (inactive)	15.8% (inactive)	5.27% (inactive)
CCCC(=O)Nc1cc(C)c2c(=O)oc3ccccc3c2n1	627	-24.4% (inactive)	-6.5% (inactive)	97.4	-37.2% (inactive)	121	-0.447 (inactive)	-7.8e-05 (inactive)	0.0057 (inactive)	-9.8% (inactive)	-24.7% (inactive)
CCN(CC)CCCNC(=O)c1cn(C)c2ccc(S(=O)(=O)N(C)C)cc2c1=O	559	-2.8% (inactive)	-53.9% (inactive)	73.6	69.2% (active)	98.9	-0.587 (inactive)	-3.7e-05 (inactive)	0.00615 (inactive)	7.25% (inactive)	33.2% (inactive)
O=C1C(Cl)=C(N2CCCCC2)C(=O)N1c1ccccc1Cl	450	4.4% (inactive)	-0.8% (inactive)	105	-57.1% (inactive)	126	-0.465 (inactive)	-0.000114 (inactive)	0.00518 (inactive)	16.8% (inactive)	24.8% (inactive)
COc1ccc2c(c1)OC(O)(C(F)F)CC2=O (stereo not drawn)	406	1.5% (inactive)	5.7% (inactive)	91.2	-205% (inactive)	96.2	-0.398 (inactive)	2.1e-05 (inactive)	0.00381 (inactive)	6.89% (inactive)	28.4% (inactive)
O=C(Cc1ccccc1)N1CCCC(c2nc(-c3cccs3)no2)C1 (stereo not drawn)	731	-6.1% (inactive)	-15.1% (inactive)	89.6	-22.8% (inactive)	121	-0.475 (inactive)	1.1e-05 (inactive)	0.00636 (inactive)	-9.21% (inactive)	2.57% (inactive)
Cc1cccc(-n2ncc3c(N(CCO)CCO)ncnc32)c1	635	1.4% (inactive)	-5% (inactive)	53.9	-35.6% (inactive)	125	-0.513 (inactive)	-1.8e-05 (inactive)	0.00728 (inactive)	-28.4% (inactive)	-84.3% (inactive)
CCOC(=O)c1ccc(N=c2sc(C(=O)OC)cc(=O)n2Cc2ccco2)cc1	514	-8% (inactive)	-5.9% (inactive)	107	0.2% (inactive)	112	-0.608 (inactive)	-4.8e-05 (inactive)	0.00678 (inactive)	-17.5% (inactive)	77.4% (active)
O=C1NC(Cc2c[nH]c3ccccc23)C(=O)N1CCOc1ccccc1 (stereo not drawn)	674	4.9% (inactive)	3.1% (inactive)	120	-14.9% (inactive)	138	-0.429 (inactive)	-4.2e-05 (inactive)	0.00422 (inactive)	13.6% (inactive)	19.7% (inactive)
CC12CN3CC(C)(CN(C1)C3c1ccc(Cl)cc1Cl)C2=O (stereo not drawn)	849	-4.6% (inactive)	-26.4% (inactive)	123	-21.6% (inactive)	121	-0.557 (inactive)	-1.9e-05 (inactive)	0.00699 (inactive)	1.89% (inactive)	28.2% (inactive)
Cc1nn(C)c(C)c1NC(=O)CSc1nc(Cc2ccccc2)nc2c1cnn2-c1ccccc1	360	-0.5% (inactive)	-17.9% (inactive)	105	-127% (inactive)	121	-0.491 (inactive)	-6.6e-05 (inactive)	0.00793 (inactive)	12% (inactive)	3.8% (inactive)
CCOc1ccc(C(=O)Nc2ccc(N3CCN(C)CC3)cc2)cc1Br	434	3.4% (inactive)	0.4% (inactive)	95.5	6.4% (inactive)	89.5	-0.571 (inactive)	-3.6e-05 (inactive)	0.00342 (inactive)	-15.1% (inactive)	-22.4% (inactive)
COc1ccc(-c2cc(C(F)(F)F)n3nc(C(=O)N4CCOCC4)nc3n2)cc1	620	11.1% (inactive)	-19.6% (inactive)	103	41.9% (inactive)	102	-0.172 (inactive)	-5.6e-05 (inactive)	0.00494 (inactive)	10.8% (inactive)	15.3% (inactive)
Cc1ccc(C(C)n2cc(C(=O)NCCN3CCN(C)CC3)nn2)cc1 (stereo not drawn)	429	12.1% (inactive)	-6.7% (inactive)	117	-7.3% (inactive)	119	-0.575 (inactive)	-1.3e-05 (inactive)	0.00588 (inactive)	3.51% (inactive)	7.62% (inactive)
O=C(Nc1ccc2c(c1)OCO2)OCc1ccccc1	449	1.6% (inactive)	-6% (inactive)	101	8.4% (inactive)	101	-0.439 (inactive)	-5.5e-05 (inactive)	0.0049 (inactive)	-47.7% (inactive)	-107% (inactive)
O=C(CN1C(=O)CSC1=O)N1CCc2ccccc2C1	324	4.8% (inactive)	14% (inactive)	101	0.8% (inactive)	107	-0.423 (inactive)	-5.1e-05 (inactive)	0.00367 (inactive)	6.34% (inactive)	31% (inactive)
CSc1nc(C)cc(OCC(=O)N2CCOCC2)n1	262	-7.5% (inactive)	25.5% (inactive)	104	-37.5% (inactive)	95	-0.451 (inactive)	-3.8e-05 (inactive)	0.00307 (inactive)	7.52% (inactive)	23.9% (inactive)
